Reference: PubChem BioAssay AID651640 (Broad Institute, 2012)
Out of some 350,000 compounds screened, about 6,000 (1.7%) were called active. About 5% were inconclusive and are not listed. This excerpt belongs to a sample that is enriched for actives. Unmarked numbers belong to inactive results. Cut-off read from the data, not from the text of the source: active = CPE inhibition above about 20% (passing the limit was not always enough); inconclusive = no clear call, values can overlap the other calls; tested in BHK-21 cells.

assay: protection of cells from dengue 2 killing – plate reader, single concentration, primary screen (AID 651640); details: DENV2-infected cells, cytopathic effect rescue, at 9.99 µM, hits give high values;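 note: 0% = median of neutral control wells and 100% = median of positive control wells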

Structure (SMILES)	CPE inhibition
O=C(CN1CCC(O)(c2cccc(C(F)(F)F)c2)CC1)NCCc1ccccc1	24.3% (active)
Cn1cnc(CCNC(=O)C[C@H]2CC[C@H]3[C@@H](COC[C@H](O)CN3C(=O)C3CCCC3)O2)c1	-0.992%
COc1cccc(S(=O)(=O)N(C)C[C@@H]2Oc3cc(C4=CCCCC4)ccc3S(=O)(=O)N([C@H](C)CO)C[C@H]2C)c1	2.02%
Cc1nccn1-c1ccc(NC(=O)[C@H]2O[C@@H](n3ccc(=O)[nH]c3=O)[C@H](O)[C@@H]2O)cc1	1.75%
O=C(COc1ccccc1)Nc1ccc(C(=O)N2CCCC2)cc1	-2.25%
COc1ccc(-c2cc(NC=O)c3ncc(-c4cccc(C(=O)N(C)C)c4)n3c2)c(OC)c1	-8.87%
CNS(=O)(=O)c1cccc(C(=O)OCC(=O)N2c3ccccc3NC(=O)C2(C)C)c1	28.3% (active)
CN1C(=O)c2cc(NC(=O)Nc3ccccc3Cl)ccc2OC[C@H]2O[C@H](CC(=O)NCCCN3CCOCC3)CC[C@H]21	-4.69%
CN1OC[C@@H]2CN(C(=O)c3cccnc3)[C@H](c3ccc(N4CCCCC4)cc3)C[C@@H]21	42.6% (active)
COc1ccc2c3c(n(C)c2c1)[C@@H](CO)N(C(=O)c1cccnc1)CC31CCN(C(=O)c2cccnc2)CC1	-1.97%
CC1CC(C)(C)NC(=S)N1CCC(=O)N1CCN(Cc2ccccc2)CC1 (centres undefined)	16.6%
COc1ccc(NC(=O)N(C)C[C@@H]2Oc3c(NC(=O)Nc4cccc5ccccc45)cccc3C(=O)N([C@@H](C)CO)C[C@H]2C)cc1	23.2% (active)
O=C(C1CCCC1)N1CC2(C1)[C@H](c1ccccc1)[C@H](CO)N2CCC(F)(F)F	-9.33%
COc1ccc(SSc2ccc(OC)cc2C(=O)O)c(C(=O)O)c1	2.7%
C[C@@H]1CN([C@H](C)CO)C(=O)c2cc(C#CCC3CCCC3)cnc2O[C@H]1CN(C)C(=O)c1cnccn1	4.48%
O=S(=O)(c1ccc(F)cc1)N1CCCCN2[C@H](CO)[C@@H](c3ccc(C#CC4CCCC4)cc3)[C@H]2C1	-3.13%
O=C(Cc1ccccc1)N1C[C@H]2[C@@H](c3ccccc31)[C@H](CO)N2C(=O)C1CCOCC1	2%

Structure (SMILES)	CPE inhibition
C[C@H]1CCCCO[C@H](CN(C)Cc2ccc(C(F)(F)F)cc2)[C@@H](C)CN([C@@H](C)CO)C(=O)c2cc(NC(=O)C3CCCCC3)ccc2O1	-17.3%
CC(C)NC(=O)N1CCCCN2[C@H](CO)[C@@H](c3ccc(Br)cc3)[C@H]2C1	-4.94%
CN1C(=O)c2cc(NC(=O)C3CCOCC3)ccc2OC[C@H]2O[C@@H](CC(=O)NCC3CCCCC3)CC[C@@H]21	1.63%
COC(=O)[C@]1(Cc2ccccc2)NC=C(C(=O)c2ccccc2)[C@@H]1c1cccc(OC)c1	-11.9%
COCC(=O)N(C)C[C@H]1Oc2cc(C#CC(C)C)ccc2S(=O)(=O)N([C@H](C)CO)C[C@@H]1C	-1.85%
O=C(NCC1CC1)[C@@H]1[C@@H](CO)[C@@H]2Cn3c(ccc(-c4ccccc4)c3=O)[C@H]1N2Cc1nccs1	-2.52%
CC(C)(C)[S@@](=O)N1Cc2cc(C(=O)N3CCCCC3)nc(-c3cccc(-c4cccc(C#N)c4)c3)c2[C@H]1CCO	-1%
C[C@@H]1CCCCO[C@H](CN(C)Cc2ccccc2)[C@@H](C)CN([C@H](C)CO)C(=O)c2cc(NC(=O)Cc3ccccc3)ccc2O1	-14%
Cc1ccc(S(=O)(=O)N[C@H]2C=C[C@@H](CC(=O)NCCc3ccncc3)O[C@@H]2CO)cc1	-2.51%
C[C@@H]1CN([C@H](C)CO)C(=O)c2cc(NC(=O)NC3CCCCC3)ccc2O[C@H]1CN(C)C(=O)Nc1ccccc1	1%
CCc1ccc2c(c1)NC(=O)C2(C)Cc1ccc(OC(F)(F)F)cc1 (centres undefined)	48.3% (active)
COc1cccc(-c2cn(CC[C@H]3CC[C@H](NC(=O)CN(C)C)[C@H](CO)O3)nn2)c1	-8.73%
CNC(=O)C[C@@H]1CC[C@H]2[C@H](COc3ccc(NC(=O)C4CC4)cc3C(=O)N2C)O1	-4.01%
C[C@H](CO)N1C[C@H](C)[C@H](CN(C)Cc2ccc(-c3ccccc3)cc2)Oc2ccc(NS(=O)(=O)c3ccccc3)cc2C1=O	0.672%
Cc1noc(C)c1NC(=O)N(C)C[C@@H]1Oc2c(NC(=O)CCCCCC(=O)Nc3ccccc3N)cccc2C(=O)N([C@H](C)CO)C[C@@H]1C	57.6% (active)
O=C(CN1CCOCC1)NC[C@@H]1N[C@@H](CO)[C@@H]1c1ccc(-c2ccccc2)cc1	29.8% (active)
Cc1noc(C)c1CCC(=O)N1CCCC(CO)(Cc2ccccc2)C1 (centres undefined)	7.18%
